COUP-TFII inh: NR2F2 transcriptional activity inhibitors, primary screen, cell-based, luciferase reporter, HEK293T, luminescence; COUP transcription factor 2 (Homo sapiens), P24468; AID 686940, 2013; inhibition, % at 8.6 µM; HEK293T NGFI-A luciferase reporter; actives 0.7% (n = 370,000);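 active means inhibition above a per-plate cutoff, mean inhibition of test wells between control levels plus 3 SD, cut at about 38% in these data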;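 further: cells cotransfected with COUP-TFII expression vector driving the NGFI-A reporter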
LRH-1 inv ag: LRH-1 (NR5A2) inverse agonists, primary screen, cell-based, luminescence, HEK293T, StAR-luciferase reporter; inhibition, % at 3.6 µM; Nuclear receptor subfamily 5 group A member 2 (Homo sapiens), O00482; LRH-1 transfected, 24 h; actives 0.13% (n = 360,000);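 active means inhibition above the mean inhibition of all tested compounds plus 3 SD, cut at about 73% in these data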
Gli-Sufu block: Gli-Sufu pathway antagonists, primary screen, luciferase luminescence, Sufu-KO-LIGHT cells, uHTS; AID 588413, 2011; Sufu-KO-LIGHT fibroblasts, Gli luciferase reporter luminescence; inhibition, % at 5 µM; actives 0.74% (n = 340,000);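 active means inhibition above about 55%, limit read from the data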
SRC2 inh: inhibition of GAL4-SRC2 driven luciferase reporter, primary screen, SRC2 inhibitor project, cell-based, luminescence. Nuclear receptor coactivator 2 (Homo sapiens), Q15596. HEK293 GAL4-SRC2 luciferase reporter. inhibition, % at 9 µM. actives 0.17% (n = 370,000). AID 651957, 2012;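 active means inhibition above the mean inhibition of all tested compounds plus 3 SD, set per campaign, cut at about 52% in these data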
SRC3 inh: SRC3 coactivator transcriptional activity inhibitors, primary screen, cell-based, luminescence | HEK293 GAL4-SRC3 luciferase reporter | inhibition, % at 3.6 µM | actives 0.17% (n = 360,000) | AID 588352, 2011;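 active means inhibition above a per-campaign cutoff, the mean of all compounds plus 3 SD, cut at about 60% in these data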;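 further: higher means less SRC3-driven luciferase light from the GAL4 reporter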
SRC1 inh: SRC1 coactivator transcriptional activity inhibitors, primary screen, cell-based, luminescence; Nuclear receptor coactivator 1 (Homo sapiens), Q15788; HEK293 GAL4-SRC1 luciferase reporter; inhibition, % at 3.6 µM; actives 0.12% (n = 360,000); AID 588354, 2011;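 active means inhibition above the campaign mean plus 3 SD, with each screening campaign given its own cutoff, cut at about 60% in these data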
Gal4-VP16 ctr: Gal4-VP16 luciferase reporter inhibitors, counter-screen for COUP-TFII antagonist project, cell-based, luminescence, HEK293; shares compounds with COUP-TFII inh; inhibition, % at 8.5 µM; actives 25% (n = 2,500); AID 687007, 2013; in the data active means inhibition above about 13%
NR2F2 inh conf: NR2F2 transcriptional activity inhibitors, confirmation, cell-based, luciferase reporter, HEK293, triplicate. HEK293 NGFI-A luciferase reporter, luminescence. inhibition, % at 8.5 µM. AID 687008, 2013. actives 45% (n = 2,500). shares compounds with COUP-TFII inh;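 active means mean inhibition over three repeats above a set limit taken from the earlier primary screen, cut at about 38% in these data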
Hits are given with their value; 0 = inactive; - = not tested or not shown. A selection: hits, their analogues and other compounds. The true share with any hit is near 1.3%.

SMILES	COUP-TFII inh	LRH-1 inv ag	Gli-Sufu block	SRC2 inh	SRC3 inh	SRC1 inh	Gal4-VP16 ctr	NR2F2 inh conf
Cc1ccc(C)c(N2CCN(C(=O)C34CC5CC(C3)CC(n3nnc(C)n3)(C5)C4)CC2)c1	47	0	0	0	0	0	0	0
COC(=O)c1cc2c(c3c4cc(OC)ccc4n(S(=O)(=O)c4cccc(C)c4)c13)C(=O)N(Cc1ccc(C(F)(F)F)cc1)C2	0	-	-	0	-	-	-	-
O=C(Cc1c[nH]c2ccccc12)Nc1ccc(Nc2cccnc2)c(-c2ccc(Cl)c(Cl)c2)c1	0	-	-	0	-	-	-	-
O=C(Nc1cccnc1)c1ccc(Cl)c(S(=O)(=O)N2CCc3ccccc32)c1	0	0	0	0	0	0	-	-
COc1ccc(/C=C2\SC(=O)N(CCCC(=O)Nc3cc(Cl)ccc3C(=O)O)C2=O)cc1	101	82	74	92	83	78	89	101
O=C(NCc1ccncc1)c1ccc(-c2ccc(F)c(F)c2)c2ccoc12	70	0	-	0	0	0	0	41
CC(=O)Nc1ccc(S(=O)(=O)NCC2CCN(C(=O)C(=O)c3cccs3)CC2)cc1	0	-	-	0	-	-	-	-
CC(C)c1ccc(/C=N/Nc2ccc(C(=O)O)cc2)cc1	52	0	0	0	0	0	0	37
CCCCCC(=O)N1CC2(CC(c3cccc(NC(=O)COc4ccc(Cl)cc4)c3)=NO2)C[C@@H]1C(N)=O (some centres undefined)	42	0	0	0	0	0	0	0
Nc1ccc(Oc2cccc(Oc3ccc(N)cc3)c2)cc1	77	0	0	86	0	0	77	74
CC(C)(C)c1ccc(-n2ncc3c2CCCC3NC(=O)CCC2=NNC(=O)CC2)cc1 (centres undefined)	39	0	-	0	0	0	0	0
O=S(=O)(Nc1cc(Sc2ncn[nH]2)c(O)c2ccccc12)c1ccccc1	72	89	0	70	84	89	0	0
Cc1ccc(S(=O)(=O)N2CCOCC2)cc1C(=O)Nc1ccc(N2CCCCCC2)cc1	40	0	0	0	0	0	0	0
CC(=O)N1CCSc2ccc(S(=O)(=O)Nc3cccc(C)c3)cc21	37	0	0	0	0	0	0	0
O=C(NCCc1ccccc1)OCc1cn(Cc2ccc(C(F)(F)F)cc2)nn1	0	-	-	0	-	-	-	-
O=C(O)CCCCN1C(=O)C=CC1=O	0	-	-	0	-	-	-	-
CCCCOCCCNC(=O)C[C@H]1C[C@@]2(C(=O)OC)C(=C[C@H](C3CCCC3)O[C@@H]2C)N(Cc2ccco2)C1=O	0	-	-	0	-	-	-	-
Cc1ccc2c(c1)N(C)/C(=C/c1cccc[n+]1CCO)S2	0	0	0	0	0	0	-	-
CCN1/C(=C/c2cccc[n+]2C)Sc2ccc(OC)cc21	77.5	0	77.0	0	0	0	0	46.0
COCCCn1cc(CN2CC=CS2(=O)=O)nn1	0	-	-	0	-	-	-	-
O=C(Nc1cccc(S(=O)(=O)N2CCCC2)c1)c1ccco1	0	0	0	0	0	0	-	-
COC(=O)[C@]12C[C@H](CC(=O)NCc3cccc4ccccc34)C(=O)N(Cc3cccc4ccccc34)C1=C[C@H](C1CCCC1)O[C@@H]2C	0	-	-	0	-	-	-	-
CC(C)(C)c1ccc(C(=O)Nc2ccc(NC(=O)C(=O)O)cc2)o1	42	0	0	59	0	0	0	0
O=C(O)CCC(=O)c1ccc2c(c1)OCCO2	0	0	0	0	0	0	-	-
C=CCNc1nc(-c2sc(NC(C)=O)nc2C)cs1	0	0	0	0	0	0	-	-
SMILES	COUP-TFII inh	LRH-1 inv ag	Gli-Sufu block	SRC2 inh	SRC3 inh	SRC1 inh	Gal4-VP16 ctr	NR2F2 inh conf
Cc1c(C(=O)NCc2ccc(C(C)C)cc2)sc(=O)n1Cc1ccc(S(=O)(=O)N(C)C)cc1	67.8	0	-	0	0	0	0	64.0
COC[C@H]1CCCN1c1ccc2c(c1)O[C@H]1CCN(C1)S2(=O)=O	0	-	-	0	-	-	-	-
COC(=O)c1sc(NC(=O)c2cc3c(s2)CCCC3)nc1C	0	0	0	0	0	0	-	-
O=C(Nc1ccc(F)c(F)c1)c1ccc(F)c(S(=O)(=O)N2CCC3(CC2)OCCO3)c1	39	0	0	0	0	0	0	0
Cc1cc(NS(=O)(=O)c2ccc(NC(=O)Cc3ccccc3)cc2)no1	0	-	-	0	-	-	-	-
COc1ccc(CCC[C@H](CCC(=O)N(c2ccccc2)c2ccccc2)CCc2ccccc2)cc1	0	-	-	0	-	-	-	-
CC(C)(C)c1ccc(Oc2ccc(N)cn2)cc1	78	0	0	86	0	0	76	67
COc1ccc2[nH]c3c(NCCC4=CCCCC4)ncnc3c2c1	54	0	68	0	0	0	0	0
Cc1ccc(OCC(=O)N2CCN(c3nnc(-c4ccc(C)cc4)c4ccccc34)CC2)cc1	0	0	0	0	0	0	-	-
Cc1cccc(NS(=O)(=O)c2ccc(NC(=O)N3CCCCC3)cc2)c1	48	0	0	0	0	0	0	0
O=C(O)CSCCn1cccn1	0	0	0	0	0	0	-	-
CC[n+]1c(C=C2C=C(C)OC(C)=C2)sc2ccccc21	77	76	85	0	68	0	0	64
CCCCN1CN2Cc3ccc(C)cc3C2CS1(=O)=O (centres undefined)	0	-	-	0	-	-	-	-
CSc1ccc(NC(=O)Nc2cccn(Cc3ccccc3F)c2=O)cc1	39	0	0	0	0	0	0	0
Cc1ccc(S(=O)(=O)n2ccc3c(OCCOCCSCC(NC(=O)OC(C)(C)C)C(=O)O)cccc32)cc1 (centres undefined)	0	0	0	0	0	0	-	-
CCC1CCc2sc(C(=O)Nc3cc(S(=O)(=O)N4CCOCC4)ccc3OC)cc2C1 (centres undefined)	0	-	-	-	-	-	-	-
COc1ccc(C(=O)Nc2cc(C)on2)c(OC)c1	0	0	0	0	0	0	-	-
Cc1c(C(=O)NCc2ccc(Cl)c(Cl)c2)sc(=O)n1Cc1ccc(C(=O)N(C)C)cc1	49.5	0	-	0	0	0	0	0

Screening data (PubChem BioAssay)
